Inconclusive results are not listed. A number with no mark means an inactive call. Activity calls are given as the source filed them. Calls follow the shape of the dose curve; as a rule, active = well fitted inhibition curve with a large enough effect; inconclusive = small, poorly fitted or top-dose-only effect, or effect the other way; inactive = flat fitted curve, though single readings scatter.
assay: Quantitative high throughput screen for delayed death inhibitors of the malarial parasite plastid, 48 hour incubation (AID 488752); conditions: Plasmodium falciparum growth; series mostly up to 28.7 µM; activity change, negative = inhibition: at the top concentration; also: nearly all actives have a fitted effect of over 65% in size
Excerpt: NIH Molecular Libraries Probe Production Network [MLPCN]
NIH Chemical Genomics Center [NCGC]
Assay Provider: David Fidock and Eric Ekland, Columbia University
The goal of this screen is to discover new antimalarial compounds that act by inhibiting the development of the apicoplast in the malarial parasite Plasmodium falciparum. The biochemical processes that make this organelle essential for erythrocytic stage parasites are not well understood. However, antibiotics, such as azithromycin and tetracycline, which target the apicoplast translational machinery, have a potent antimalarial effect.
We have developed a cell-based assay that measures parasite growth based on the expression of an integrated copy of a firefly luciferase reporter. To detect small molecules that cause this 'delayed death' phenotype, erythrocytes infected with the luciferase-expressing parasites were incubated with compounds for either one or two generations, corresponding to 48 and 96 hours, respectively. Compounds that inhibit parasite growth in the second generation, but not the first, should be enriched in antimalarials that target the apicoplast. Growth inhibition is detected by a decrease in luciferase activity
Four microliters of culture medium (RPMI 1640 with 0.5% w/v Albumax (GIBCO), 24 mM sodium bicarbonate and 10 ug/mL gentamycin) were dispensed by a Multi-drop Combi into white solid 1536-well plates (Grenier) and 23 nL compound was added by a pin tool. Four microliters of infected erythrocytes (2% hematocrit, 0.1% parasitemia final concentration) in culture medium were dispensed and the plates incubated for 48 hours at 37 C in 5% CO2. Two microliters of luciferase detection reagent was added and luminescence was detected by a ViewLux (PerkinElmer) reader
% is scaled to controls: 0 for no effect and ±100 for the full control effect; potency is read from the fitted curve at half-maximal effect.

Row | Compound | activity change, negative = inhibition | Potency
1 | O=C(O)c1cc2cc(Cc3cccnc3)ccc2o1 | 13.9% | –
2 | CC(CCc1ccccc1)NCC(O)c1ccc(O)c(C(N)=O)c1 (stereo not given) | – | 13.1 µM (active)
3 | CNCCC(Oc1ccccc1C)c1ccccc1 (stereo not given) | -4.77% | –
4 | Nc1cc(Cl)c(NC2=NCCN2)c(Cl)c1 | -0.0788% | –
5 | COC(=O)[C@H]1[C@H]2C[C@H]3c4[nH]c5ccccc5c4CCN3C[C@H]2CC[C@@H]1O | -11.6% | –
6 | CC(C)COC(=O)OCN1C(=O)CN(CCN2CC(=O)N(COC(=O)OCC(C)C)C(=O)C2)CC1=O | -1.72% | –
7 | CC1(C)CCC(NC(=O)[C@@H](N)CCC(=O)O)CC1 | 8.32% | –
8 | C[C@@H]1C(=O)NC2=Nc3cccc(Cl)c3CN21 | -5.61% | –
9 | Oc1ccc(O)cc1 | – | 8.28 µM (active)
10 | N[C@H](CO)C(=O)O | -1.17% | –
11 | N[C@@H](Cc1cnc[nH]1)C(=O)O | -0.23% | –
12 | C[C@]12CC[C@@H]3c4ccc(O)cc4CC[C@H]3[C@@H]1CC[C@@H]2O | 26% | –
13 | O=C1CCC(c2ccc(-n3ccnc3)cc2)=NN1 | 17.1% | –
14 | C1CCc2nnnn2CC1 | 25% | –
15 | COc1cc(-c2ccc(=O)[nH]n2)ccc1OC(F)F | 8.85% | –
16 | C[N+]1(CCCCC[N+]2(C)CCCC2)CCCC1 | 27.5% | –
17 | COc1cc(NS(C)(=O)=O)ccc1Nc1c2ccccc2nc2ccccc12 | – | 1.85 µM (active)
18 | CCCn1c(=O)[nH]c(=O)c2[nH]cnc21 | -19.2% | –
19 | CN=C(NC#N)Nc1ccc(C2=NNC(=O)CC2C)cc1 (stereo not given) | 6.98% | –
20 | CCC(NC(C)C)C(O)c1ccc(O)c(O)c1 (stereo not given) | 24.7% | –

From PubChem BioAssay (NCATS)
